# The list is not random: actives were taken first. Their share in the collection is about 4.1%.
# PglD DTNB = PglD (C. jejuni) enzyme inhibition; 360,000 tested, 0.098% active; inhibition, % at 12.5 µM; purified PglD enzyme, DTNB colorimetric CoA detection; in the data active = inhibition above about 16%, passing the limit was not always enough; inconclusive = no clear call, values can overlap the other calls
# F508del corr = correctors of CFTR F508del function in bronchial epithelial cells; CFBE cells, YFP halide quenching; stimulated with forskolin plus potentiator P3; % fluorescence drop versus neutral controls; activity (quench increase), % at 7.58 µM; 350,000 tested, 0.36% active;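 active = mean added fluorescence quench of at least 8% versus neutral control, with both replicates also reaching 8%; inconclusive = only one of the mean or replicate conditions met; inactive = mean below 8% and not both replicates reaching 8%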;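 note: cells transiently co-express mutant CFTR-F508del with the halide-sensitive YFP; corrector assay measuring rescue of mutant channel to the surface after 24 h compound exposure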
# HIV Env fusion = inhibitors of HIV Env-mediated cell fusion; HeLa-JRFL Env/CEM21 cell fusion, luciferase; inhibition, % at 12.3 µM; 360,000 tested, 1.1% active; AID 651610;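 active = mean replicate inhibition score of at least 50 and every replicate individually at or above 50; inconclusive = only one of the two criteria met; inactive = mean below 50 and not all replicates reaching 50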
# ALR inh = blocks human ALR sulfhydryl oxidase activity; P55789; purified ALR, DTT oxidation, H2O2 HRP-luminol luminescence; inhibition, % (no concentration beside the values); 290,000 tested, 3.8% active; AID 485317;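 active = mean replicate inhibition above about 79%, with every replicate also reaching it, limit read from the data; inconclusive = only one of the two criteria met; inactive = mean below limit and not every replicate reaching it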
# Target sequence (P55789 whole entry, looked up): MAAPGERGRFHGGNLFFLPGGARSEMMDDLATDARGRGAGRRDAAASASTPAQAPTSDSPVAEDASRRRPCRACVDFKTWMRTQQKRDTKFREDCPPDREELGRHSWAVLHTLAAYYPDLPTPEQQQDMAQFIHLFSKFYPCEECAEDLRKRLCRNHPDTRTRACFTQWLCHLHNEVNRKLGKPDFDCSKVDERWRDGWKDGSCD
# CASP6 VEID inh = blocks human caspase-6 cleavage activity. P55212. purified caspase-6, Z-VEID-R110 cleavage fluorescence. inhibition, % at 12.5 µM. 350,000 tested, 0.53% active;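 active = mean inhibition across replicates at least about 35%, with every replicate also reaching that limit, limit read from the data; inconclusive = only one of the two criteria met; inactive = neither criterion met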
# Target sequence (P55212 24-179 limits assumed): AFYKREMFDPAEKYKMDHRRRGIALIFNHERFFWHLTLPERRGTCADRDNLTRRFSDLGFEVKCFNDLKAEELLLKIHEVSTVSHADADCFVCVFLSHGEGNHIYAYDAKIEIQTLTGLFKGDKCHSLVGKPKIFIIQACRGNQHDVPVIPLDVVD
# Target sequence (P55212 194-293 limits assumed): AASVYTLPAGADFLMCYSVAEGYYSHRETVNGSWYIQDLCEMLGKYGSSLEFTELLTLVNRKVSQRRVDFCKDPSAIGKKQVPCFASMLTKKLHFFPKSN
# NSD2 HMT inh = blocks human histone methyltransferase NSD2; 310,000 tested, 0.54% active; NSD2 peptide methylation, AlphaScreen, 120 min; inhibition, % at 12.5 µM; O96028; in the data active = inhibition above about 50%
# Hits are given with their value; - = inactive; ? = inconclusive; . = not tested or not shown.
SMILES,PglD DTNB,F508del corr,HIV Env fusion,ALR inh,CASP6 VEID inh,NSD2 HMT inh
O=C(CCl)N=c1sccn1Cc1ccc(Cl)cc1Cl,.,-,84,95,-,-
O=C(C[C@@H]1C=C[C@H](NC(=O)c2ccncc2)[C@H](CO)O1)Nc1ccc(-c2ccccc2)cc1,-,-,-,.,-,.
Cc1noc(NS(=O)(=O)c2ccc(N/C=C/C(=O)c3ccc(F)cc3)cc2)c1C,-,-,-,-,-,-
Cc1cc(NC(=O)CSc2nccn2-c2ccc(Cl)cc2)no1,-,.,.,99,.,-
O=C(Nc1nccs1)c1cn(-c2ccccc2)nc1-c1ccccc1,-,.,.,-,.,-
CCCNC(=O)C[C@H]1CC[C@H]2[C@H](COc3ccc(NC(=O)c4cccc(C(F)(F)F)c4)cc3C(=O)N2C)O1,-,-,-,.,-,.
C[C@@H]1CN([C@@H](C)CO)C(=O)c2cc(-c3ccc(C(=O)N(C)C)cc3)cnc2O[C@H]1CN(C)C(=O)CN(C)C,-,-,-,.,-,.
COc1ccc(C(=O)NC2CCCCCC2)cc1OC1CCN(C(C)=O)CC1,-,-,-,93,-,-
O=C(O)/C=C/C(=O)Nc1ccc(-c2ccccc2)cc1,-,.,-,98,-,-
CC(=O)Nc1c(S(=O)(=O)c2ccccc2)c2nc3ccccc3nc2n1Cc1ccccc1,-,.,.,-,.,-
Cc1nc2c(C(=O)NCCC(C)C)c[nH]n2c(=O)c1Cl,.,.,-,94.8,.,-
C[C@@H]1CN([C@H](C)CO)C(=O)CCCn2cc(nn2)CO[C@@H]1CN(C)C(=O)Nc1ccc(C(F)(F)F)cc1,-,-,-,.,-,.
O=C1CC(Nc2ccc(N3CCOCC3)cc2)C(=O)N1CCc1ccccc1 (stereo unspecified),-,.,-,-,.,-
Cc1nc2ccccc2n1C(C)c1ccccc1 (stereo unspecified),-,-,-,-,-,-
O=S(=O)(c1ccc(Cl)cc1)N1CCCN(c2nc3ccc(Cl)cc3s2)CC1,.,-,91,-,-,-
CC(C)NC(=O)COc1coc(CN2CCN(c3ccccc3)CC2)cc1=O,-,-,-,-,-,-
Cc1ccc(S(=O)(=O)N2C[C@H](O)COC[C@H]3O[C@@H](CC(=O)N[C@H]4CCN(Cc5ccccc5)C4)CC[C@@H]32)cc1,-,-,.,.,-,.
Cc1ccc(NC(=S)NNC(=S)Nc2ccc(C)cc2)cc1,-,-,-,.,-,.
CC(C)NC(=O)Nc1ccc2c(c1)C(=O)N([C@@H](C)CO)C[C@@H](C)[C@@H](CN(C)C(=O)c1ccncc1)OCCCC[C@H](C)O2,-,-,-,.,-,.
CN1c2ccc(-c3ccc(F)cc3)cc2[C@H]2[C@H](CCN2S(=O)(=O)c2cccc(F)c2)[C@H]1CO,-,16.2,.,.,-,.
C[C@@]12C(=O)Nc3cc(F)ccc3C(=O)N1[C@H]1c3cc(Br)ccc3OC[C@@H]1[C@@H]2c1ccccc1,-,-,-,-,-,.
Cc1cc(-c2ccccc2)c2c(=O)n(-c3ccccc3)[nH]c2n1,-,-,-,99,-,-
Cc1c(NC(=O)CSCc2ccc(Cl)cc2Cl)cccc1C(=O)O,-,-,-,98,-,-
O=C(N[C@@H]1CC[C@@H](CCNC(=O)c2ccccc2F)O[C@H]1CO)c1ccc2c(c1)OCO2,-,-,-,.,-,.
Cn1c(NC(=O)COc2ccccc2)cc(=O)n(C)c1=O,-,.,-,99,-,-
SMILES,PglD DTNB,F508del corr,HIV Env fusion,ALR inh,CASP6 VEID inh,NSD2 HMT inh
COc1ccc([C@@H]2[C@@H]3C(=O)N(C(C)(C)C)C(=O)[C@@H]3[C@]3(Cc4ccccc4)C(=O)N(c4cccc(Cl)c4)C(=O)N23)cc1,-,-,80,-,-,.
CCc1cnc(N2[C@H](CO)[C@@H](c3ccc(C#CCC4CCCC4)cc3)[C@@H]2C#N)s1,.,-,-,.,.,.
CC1CCN(C(=O)COc2ccc(Nc3ccccc3)cc2)CC1,.,-,-,87.6,-,-
O=C(O)C[C@H]1CC[C@H]2[C@@H](COC[C@H](O)CN2S(=O)(=O)c2ccc(Oc3ccccc3)cc2)O1,-,-,-,.,40,.
CCOC(=O)c1cc2c(C)n(-c3ccc(OCC)cc3)c(C)c2ccc1=O,-,.,61,-,.,-
O=C(O)/C=C/C(=O)Nc1ccc(OCc2ccccc2)cc1,.,-,-,-,-,-
COc1cccc(-c2nc(CS(=O)CC(=O)NCc3ccccc3Cl)c(C)o2)c1 (stereo unspecified),-,-,-,99,-,.
CCCCCCc1c(C)c2ccc(OCC(=O)N[C@@H](Cc3ccccc3)C(=O)O)cc2oc1=O,-,-,.,97,-,.
C=CCOC(=O)/C=C/C(=O)NC(N)=O,-,-,-,98,-,-
O=c1oc2c(CN3CCOCC3)c(O)ccc2c2ccccc12,-,.,.,-,-,-
N=C(N)SCc1ccccc1Cl,-,.,-,99.5,.,-
Cc1ccc2c(c1)c(/C=C/c1cc[n+](C)cc1)c(C)n2C,-,-,-,85,-,-
CCN(CC)c1ccc2nc3ccc(N)cc3[n+](-c3ccccc3)c2c1,-,-,72,.,-,72
Cc1ccc(NC(=O)CN(C)C(=O)C2COc3ccccc3O2)cc1 (stereo unspecified),.,-,-,-,-,-
Cc1cccc(C(=O)c2cnc3ccccc3c2-c2ccccc2)c1,-,.,73,.,.,-
COc1cc(O)c2c(c1)OC(c1ccc(O)cc1)CC2=O (stereo unspecified),-,-,.,-,-,.
Cc1ccc(NC(=S)N2CCC(NC(=O)c3ccccc3)CC2)cc1,-,-,-,-,-,-
COc1cnc(-c2ccccn2)nc1Oc1cccc(Cl)c1,-,.,-,94.9,.,-
CCOC(=O)C1CCN(C(=O)c2ccc(Cl)c(Cl)c2)CC1,-,.,.,-,.,-
Cc1oc(-c2ccccc2F)nc1CSCC(=O)NC1CCCC1,.,-,-,-,-,-
CCOC(=O)N1CCC(N2C(=O)c3cc(C(=O)NC4CCCCC4)ccc3C2O)CC1 (stereo unspecified),-,-,-,94,-,.
Clc1nnc(N2CCCCC2)c2ccccc12,-,-,-,97.6,-,-
COc1ccc(S(=O)(=O)n2nc(-c3ccc(Cl)cc3)cc2N)cc1,-,-,-,-,-,-
O=C(/C=C/c1ccccc1)NCc1cccnc1,.,-,-,-,-,-
COc1ccc(NC2CCCN(C(=O)COc3ccc(C(C)=O)cc3)C2)cc1 (stereo unspecified),-,-,-,.,-,-
O=C(CSc1ccccn1)Nc1cccc2ccccc12,-,-,-,-,-,-
COC(Cc1n[nH]c(=S)n1-c1ccccc1)OC,-,.,-,93.4,.,-
